Assays:
Assay in all cases: DAPPL (digital affinity profiling via proximity ligation, sequencing); 10 mM Tris-HCl pH 7.5, 50 mM NaCl, 1 mM DTT, 4% glycerol, room temperature, 30 min; GST-TFs on glutathione beads, 16-mer random dsDNA library, 0.1% formaldehyde crosslink after washing; high values mean tight binding
[1] = target: T1, FLI1 (Homo sapiens, UniProt Q01543 1-452); settings: protein: recombinant; tags: N-terminal GST; dsDNA, one strand shown
T1 sequence: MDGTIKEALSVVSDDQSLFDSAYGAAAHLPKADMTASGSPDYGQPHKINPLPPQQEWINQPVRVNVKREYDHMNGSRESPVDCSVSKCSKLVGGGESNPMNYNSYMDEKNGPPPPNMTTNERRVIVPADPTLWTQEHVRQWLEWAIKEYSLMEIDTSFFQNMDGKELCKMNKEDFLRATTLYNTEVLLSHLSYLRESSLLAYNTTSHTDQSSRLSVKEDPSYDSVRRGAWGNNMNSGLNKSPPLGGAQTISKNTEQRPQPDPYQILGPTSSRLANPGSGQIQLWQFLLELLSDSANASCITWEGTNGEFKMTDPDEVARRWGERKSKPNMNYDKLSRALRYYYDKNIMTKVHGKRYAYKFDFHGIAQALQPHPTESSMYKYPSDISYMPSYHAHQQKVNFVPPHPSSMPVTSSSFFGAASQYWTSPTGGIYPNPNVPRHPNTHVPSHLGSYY
Procedure, shortened: (§1)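 In yeast, human transcription factors were expressed with a GST fusion, then pulled down on glutathione beads and given DNA barcodes. Pooled with a tag-only sample, they were exposed to 200 nmole of a 16-mer random double-stranded DNA library (Tris/NaCl/DTT/glycerol buffer, room temperature, 30 min), washed, crosslinked with 0.1% formaldehyde, proximity-ligated using BsaI/T4 ligase for 1 h at 37 °C, PCR-amplified and read on an Illumina NextSeq500. Each hexamer's frequency of reads for a factor, divided by the matching frequency for the tag-only sample, gives the binding signal.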

[2] = target: T2, ELK1 (Homo sapiens, UniProt P19419 1-428); settings: protein: recombinant; tags: N-terminal GST; dsDNA, one strand shown
T2 sequence: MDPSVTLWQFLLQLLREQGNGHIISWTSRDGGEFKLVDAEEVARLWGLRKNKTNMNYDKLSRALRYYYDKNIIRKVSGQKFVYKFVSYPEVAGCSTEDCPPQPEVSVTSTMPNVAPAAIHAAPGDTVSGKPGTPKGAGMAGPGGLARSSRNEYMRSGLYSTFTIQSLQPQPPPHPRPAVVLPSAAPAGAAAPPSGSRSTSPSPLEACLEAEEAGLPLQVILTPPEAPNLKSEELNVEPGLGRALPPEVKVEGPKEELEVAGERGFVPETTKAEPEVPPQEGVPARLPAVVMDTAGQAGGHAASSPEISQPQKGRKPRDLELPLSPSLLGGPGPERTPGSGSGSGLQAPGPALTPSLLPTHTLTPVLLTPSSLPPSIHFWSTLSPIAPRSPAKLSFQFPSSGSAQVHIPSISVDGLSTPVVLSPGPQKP
Procedure, shortened: as §1

[3] = target: T3, GABPA (Homo sapiens, UniProt Q06546 1-454); settings: protein: recombinant; tags: N-terminal GST; dsDNA, one strand shown
T3 sequence: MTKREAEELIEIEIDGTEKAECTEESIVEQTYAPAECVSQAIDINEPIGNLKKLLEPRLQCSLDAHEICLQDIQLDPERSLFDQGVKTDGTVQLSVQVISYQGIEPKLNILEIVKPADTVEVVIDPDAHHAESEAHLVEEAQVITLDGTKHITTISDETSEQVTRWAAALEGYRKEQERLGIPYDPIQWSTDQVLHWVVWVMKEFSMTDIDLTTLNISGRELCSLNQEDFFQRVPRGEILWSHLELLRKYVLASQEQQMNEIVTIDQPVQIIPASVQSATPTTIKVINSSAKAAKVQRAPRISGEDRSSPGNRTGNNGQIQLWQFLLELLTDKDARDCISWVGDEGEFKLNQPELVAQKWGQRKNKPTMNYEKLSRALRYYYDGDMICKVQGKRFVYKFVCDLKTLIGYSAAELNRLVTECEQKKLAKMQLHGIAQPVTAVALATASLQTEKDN
Procedure, shortened: as §1

[4] = target: T4, ERG (Homo sapiens, UniProt P11308 1-479); settings: protein: recombinant; tags: N-terminal GST; dsDNA, one strand shown
T4 sequence: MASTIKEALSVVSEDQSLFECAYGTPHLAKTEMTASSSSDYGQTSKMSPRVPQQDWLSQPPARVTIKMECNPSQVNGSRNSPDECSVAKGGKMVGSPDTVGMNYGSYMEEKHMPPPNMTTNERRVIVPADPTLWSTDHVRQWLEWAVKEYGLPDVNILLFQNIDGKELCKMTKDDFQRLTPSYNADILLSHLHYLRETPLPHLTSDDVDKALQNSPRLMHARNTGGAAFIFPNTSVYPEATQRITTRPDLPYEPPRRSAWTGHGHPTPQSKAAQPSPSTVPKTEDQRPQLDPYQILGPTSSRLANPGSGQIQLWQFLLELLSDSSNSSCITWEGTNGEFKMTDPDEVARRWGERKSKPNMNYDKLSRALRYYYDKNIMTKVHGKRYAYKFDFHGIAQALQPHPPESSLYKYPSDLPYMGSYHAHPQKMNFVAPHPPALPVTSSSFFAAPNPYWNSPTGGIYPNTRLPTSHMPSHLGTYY
Procedure, shortened: as §1

[5] = target: ELF1 (Homo sapiens, UniProt P32519 1-619); settings: protein: recombinant; tags: N-terminal GST; dsDNA, one strand shown
Chain of ELF1 (P32519 whole entry): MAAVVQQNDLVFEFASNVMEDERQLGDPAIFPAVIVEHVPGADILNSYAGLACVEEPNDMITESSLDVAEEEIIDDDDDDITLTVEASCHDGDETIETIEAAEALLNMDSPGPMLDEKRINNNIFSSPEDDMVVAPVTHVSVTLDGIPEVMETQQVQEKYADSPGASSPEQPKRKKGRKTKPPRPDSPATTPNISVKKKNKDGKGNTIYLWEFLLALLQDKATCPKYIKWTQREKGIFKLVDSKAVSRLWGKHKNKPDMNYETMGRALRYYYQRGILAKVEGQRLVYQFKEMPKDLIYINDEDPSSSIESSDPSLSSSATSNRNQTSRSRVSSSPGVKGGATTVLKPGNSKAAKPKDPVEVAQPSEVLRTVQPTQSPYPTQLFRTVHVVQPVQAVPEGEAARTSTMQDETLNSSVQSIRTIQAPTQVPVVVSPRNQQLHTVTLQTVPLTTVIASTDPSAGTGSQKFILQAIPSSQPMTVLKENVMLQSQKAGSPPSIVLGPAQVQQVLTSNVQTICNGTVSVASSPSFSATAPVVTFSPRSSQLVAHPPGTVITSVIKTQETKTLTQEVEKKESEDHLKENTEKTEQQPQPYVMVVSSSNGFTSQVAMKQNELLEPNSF
Procedure, shortened: as §1

[6] = target: T5, EHF (Homo sapiens, UniProt Q9NZC4 1-300); settings: protein: recombinant; tags: N-terminal GST; dsDNA, one strand shown
T5 sequence: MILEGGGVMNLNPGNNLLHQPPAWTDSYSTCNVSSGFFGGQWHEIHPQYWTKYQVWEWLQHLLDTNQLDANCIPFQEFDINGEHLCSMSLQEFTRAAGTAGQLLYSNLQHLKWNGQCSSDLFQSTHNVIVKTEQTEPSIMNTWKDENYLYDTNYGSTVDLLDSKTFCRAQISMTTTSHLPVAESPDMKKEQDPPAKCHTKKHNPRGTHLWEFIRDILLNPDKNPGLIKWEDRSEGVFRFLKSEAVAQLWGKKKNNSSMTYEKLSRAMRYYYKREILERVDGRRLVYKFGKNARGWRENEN
Procedure, shortened: as §1

[7] = target: SPI1 (Homo sapiens, UniProt P17947 1-270); settings: protein: recombinant; tags: N-terminal GST; dsDNA, one strand shown
Procedure, shortened: as §1

[8] = target: SPIB (Homo sapiens, UniProt Q01892 1-262); settings: protein: recombinant; tags: N-terminal GST; dsDNA, one strand shown
Chain of SPIB (Q01892 whole entry): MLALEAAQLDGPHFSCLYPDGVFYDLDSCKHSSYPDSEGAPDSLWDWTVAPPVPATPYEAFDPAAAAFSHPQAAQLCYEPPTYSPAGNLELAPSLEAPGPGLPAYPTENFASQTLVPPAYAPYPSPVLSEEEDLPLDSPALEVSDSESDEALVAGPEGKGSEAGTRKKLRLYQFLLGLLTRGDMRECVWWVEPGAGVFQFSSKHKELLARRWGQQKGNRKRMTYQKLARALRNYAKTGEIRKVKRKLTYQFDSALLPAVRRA
Procedure, shortened: as §1

[9] = target: T6, ELK3 (Homo sapiens, UniProt P41970 1-407); settings: protein: recombinant; tags: N-terminal GST; dsDNA, one strand shown
T6 sequence: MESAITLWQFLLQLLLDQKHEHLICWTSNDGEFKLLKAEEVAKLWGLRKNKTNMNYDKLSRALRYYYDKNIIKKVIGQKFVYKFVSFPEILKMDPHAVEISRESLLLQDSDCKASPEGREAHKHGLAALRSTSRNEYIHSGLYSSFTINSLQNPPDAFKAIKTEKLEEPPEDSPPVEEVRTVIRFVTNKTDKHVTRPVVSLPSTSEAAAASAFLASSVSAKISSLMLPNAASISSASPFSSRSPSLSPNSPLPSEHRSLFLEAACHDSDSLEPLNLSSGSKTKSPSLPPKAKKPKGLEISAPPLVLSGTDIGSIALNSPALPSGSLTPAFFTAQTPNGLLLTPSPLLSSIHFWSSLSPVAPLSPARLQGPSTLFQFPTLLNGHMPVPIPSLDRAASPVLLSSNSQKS
Procedure, shortened: as §1

[10] = target: T7, FEV (Homo sapiens, UniProt Q99581 1-238); settings: protein: recombinant; tags: N-terminal GST; dsDNA, one strand shown
T7 sequence: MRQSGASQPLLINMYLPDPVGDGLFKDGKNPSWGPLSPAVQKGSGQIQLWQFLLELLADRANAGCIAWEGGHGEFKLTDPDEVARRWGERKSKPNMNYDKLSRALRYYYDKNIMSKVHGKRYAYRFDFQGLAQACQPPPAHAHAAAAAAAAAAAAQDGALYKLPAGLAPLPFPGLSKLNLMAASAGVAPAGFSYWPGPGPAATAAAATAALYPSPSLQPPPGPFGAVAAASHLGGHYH
Procedure, shortened: as §1

[11] = target: ETV5 (Homo sapiens, UniProt P41161 1-510); settings: protein: recombinant; tags: N-terminal GST; dsDNA, one strand shown
Chain of ETV5 (P41161 whole entry): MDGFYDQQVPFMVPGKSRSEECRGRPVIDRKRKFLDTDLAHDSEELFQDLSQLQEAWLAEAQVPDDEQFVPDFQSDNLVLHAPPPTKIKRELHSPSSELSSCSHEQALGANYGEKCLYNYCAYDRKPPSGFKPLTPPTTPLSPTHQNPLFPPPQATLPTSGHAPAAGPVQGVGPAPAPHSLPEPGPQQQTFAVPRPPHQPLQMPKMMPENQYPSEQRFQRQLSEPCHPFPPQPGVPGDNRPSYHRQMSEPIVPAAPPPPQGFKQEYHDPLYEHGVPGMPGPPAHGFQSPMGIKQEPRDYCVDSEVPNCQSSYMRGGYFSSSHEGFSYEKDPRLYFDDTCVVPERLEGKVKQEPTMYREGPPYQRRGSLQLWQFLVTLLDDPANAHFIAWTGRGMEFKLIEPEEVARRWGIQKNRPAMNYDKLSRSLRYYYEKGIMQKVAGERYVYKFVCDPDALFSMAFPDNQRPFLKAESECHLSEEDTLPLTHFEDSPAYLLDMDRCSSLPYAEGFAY
Procedure, shortened: as §1

[12] = target: HSF1 (Homo sapiens, UniProt Q00613 1-529); settings: protein: recombinant; tags: N-terminal GST; chain copies: 3; dsDNA, one strand shown
Chain of HSF1 (Q00613 whole entry): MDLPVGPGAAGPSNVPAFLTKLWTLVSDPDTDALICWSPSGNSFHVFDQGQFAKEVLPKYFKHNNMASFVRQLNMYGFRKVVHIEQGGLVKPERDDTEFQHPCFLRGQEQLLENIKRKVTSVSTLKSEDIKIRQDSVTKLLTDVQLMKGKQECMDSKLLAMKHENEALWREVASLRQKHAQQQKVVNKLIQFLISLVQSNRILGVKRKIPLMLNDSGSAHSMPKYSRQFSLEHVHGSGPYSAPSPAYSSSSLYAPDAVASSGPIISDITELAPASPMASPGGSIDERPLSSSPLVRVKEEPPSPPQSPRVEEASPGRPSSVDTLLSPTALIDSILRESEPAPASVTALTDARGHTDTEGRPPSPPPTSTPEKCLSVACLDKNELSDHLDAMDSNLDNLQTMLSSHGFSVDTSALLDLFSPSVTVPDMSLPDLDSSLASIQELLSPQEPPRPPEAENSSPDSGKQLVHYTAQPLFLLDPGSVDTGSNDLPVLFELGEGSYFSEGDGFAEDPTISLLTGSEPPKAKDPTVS
Procedure, shortened: as §1

[13] = target: T8, SPIC (Homo sapiens, UniProt Q8N5J4 1-248); settings: protein: recombinant; tags: N-terminal GST; dsDNA, one strand shown
T8 sequence: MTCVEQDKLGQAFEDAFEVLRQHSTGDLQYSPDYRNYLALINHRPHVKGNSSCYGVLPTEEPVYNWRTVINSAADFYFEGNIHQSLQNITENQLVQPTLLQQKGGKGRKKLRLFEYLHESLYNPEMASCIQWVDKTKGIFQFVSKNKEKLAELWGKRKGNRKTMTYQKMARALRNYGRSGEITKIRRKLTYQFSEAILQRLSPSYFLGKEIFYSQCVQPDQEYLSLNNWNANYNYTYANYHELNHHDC
Procedure, shortened: as §1

[14] = target: ELF4 (Homo sapiens, UniProt Q99607 1-663); settings: protein: recombinant; tags: N-terminal GST; dsDNA, one strand shown
Chain of ELF4 (Q99607 whole entry): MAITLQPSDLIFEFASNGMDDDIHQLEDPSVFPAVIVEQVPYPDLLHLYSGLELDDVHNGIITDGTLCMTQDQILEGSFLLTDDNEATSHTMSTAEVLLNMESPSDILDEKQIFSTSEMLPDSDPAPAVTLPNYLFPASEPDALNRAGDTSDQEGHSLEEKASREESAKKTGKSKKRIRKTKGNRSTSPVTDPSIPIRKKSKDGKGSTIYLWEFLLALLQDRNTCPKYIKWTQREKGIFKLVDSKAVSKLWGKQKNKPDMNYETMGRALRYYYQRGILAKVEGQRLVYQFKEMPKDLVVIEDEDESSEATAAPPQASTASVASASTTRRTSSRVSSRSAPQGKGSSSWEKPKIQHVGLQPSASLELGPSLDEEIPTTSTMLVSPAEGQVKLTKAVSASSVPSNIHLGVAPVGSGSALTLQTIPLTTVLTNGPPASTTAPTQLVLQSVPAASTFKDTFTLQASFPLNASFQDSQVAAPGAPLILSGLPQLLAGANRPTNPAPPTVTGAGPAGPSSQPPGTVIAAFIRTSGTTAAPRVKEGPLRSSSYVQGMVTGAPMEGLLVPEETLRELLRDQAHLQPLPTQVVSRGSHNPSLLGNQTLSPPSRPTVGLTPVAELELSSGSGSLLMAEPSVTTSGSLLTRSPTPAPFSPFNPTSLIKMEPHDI
Procedure, shortened: as §1

[15] = target: T9, ELK4 (Homo sapiens, UniProt P28324-2 1-405); settings: protein: recombinant; tags: N-terminal GST; dsDNA, one strand shown
T9 sequence: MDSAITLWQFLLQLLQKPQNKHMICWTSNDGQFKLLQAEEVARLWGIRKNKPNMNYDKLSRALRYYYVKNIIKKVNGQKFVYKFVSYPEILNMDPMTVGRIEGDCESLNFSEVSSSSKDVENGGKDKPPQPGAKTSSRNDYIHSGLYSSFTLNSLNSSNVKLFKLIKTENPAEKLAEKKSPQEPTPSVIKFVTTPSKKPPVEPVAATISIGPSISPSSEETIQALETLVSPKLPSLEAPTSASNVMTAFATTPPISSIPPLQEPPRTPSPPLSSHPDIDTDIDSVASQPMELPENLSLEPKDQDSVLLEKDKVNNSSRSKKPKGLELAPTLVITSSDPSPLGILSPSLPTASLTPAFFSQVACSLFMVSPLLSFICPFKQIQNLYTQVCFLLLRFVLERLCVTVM
Procedure, shortened: as §1

[16] = target: T10, ETV2 (Homo sapiens, UniProt O00321 1-342); settings: protein: recombinant; tags: N-terminal GST; dsDNA, one strand shown
T10 sequence: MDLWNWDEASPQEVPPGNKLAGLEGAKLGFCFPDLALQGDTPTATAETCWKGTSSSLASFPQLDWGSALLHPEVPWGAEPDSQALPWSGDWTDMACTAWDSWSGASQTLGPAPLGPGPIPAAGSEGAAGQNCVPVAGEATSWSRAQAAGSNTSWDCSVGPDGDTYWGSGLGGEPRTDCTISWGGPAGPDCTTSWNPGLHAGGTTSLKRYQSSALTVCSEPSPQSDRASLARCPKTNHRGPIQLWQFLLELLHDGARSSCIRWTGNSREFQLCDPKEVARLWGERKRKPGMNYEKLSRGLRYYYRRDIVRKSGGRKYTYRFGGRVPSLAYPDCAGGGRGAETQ
Procedure, shortened: as §1

[17] = target: T11, ELF3 (Homo sapiens, UniProt P78545 1-371); settings: protein: recombinant; tags: N-terminal GST; dsDNA, one strand shown
T11 sequence: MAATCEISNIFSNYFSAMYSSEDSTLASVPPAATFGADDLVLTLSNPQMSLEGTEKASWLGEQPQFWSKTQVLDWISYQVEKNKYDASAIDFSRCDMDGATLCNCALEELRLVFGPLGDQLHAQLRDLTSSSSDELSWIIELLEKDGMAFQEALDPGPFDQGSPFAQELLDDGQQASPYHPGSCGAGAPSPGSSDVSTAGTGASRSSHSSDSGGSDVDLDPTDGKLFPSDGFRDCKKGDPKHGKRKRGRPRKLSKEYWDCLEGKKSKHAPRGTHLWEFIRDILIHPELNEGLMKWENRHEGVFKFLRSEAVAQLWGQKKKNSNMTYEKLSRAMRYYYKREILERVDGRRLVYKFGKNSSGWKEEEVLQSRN
Procedure, shortened: as §1

[18] = target: ETV1 (Homo sapiens, UniProt P50549 1-477); settings: protein: recombinant; tags: N-terminal GST; dsDNA, one strand shown
Chain of ETV1 (P50549 whole entry): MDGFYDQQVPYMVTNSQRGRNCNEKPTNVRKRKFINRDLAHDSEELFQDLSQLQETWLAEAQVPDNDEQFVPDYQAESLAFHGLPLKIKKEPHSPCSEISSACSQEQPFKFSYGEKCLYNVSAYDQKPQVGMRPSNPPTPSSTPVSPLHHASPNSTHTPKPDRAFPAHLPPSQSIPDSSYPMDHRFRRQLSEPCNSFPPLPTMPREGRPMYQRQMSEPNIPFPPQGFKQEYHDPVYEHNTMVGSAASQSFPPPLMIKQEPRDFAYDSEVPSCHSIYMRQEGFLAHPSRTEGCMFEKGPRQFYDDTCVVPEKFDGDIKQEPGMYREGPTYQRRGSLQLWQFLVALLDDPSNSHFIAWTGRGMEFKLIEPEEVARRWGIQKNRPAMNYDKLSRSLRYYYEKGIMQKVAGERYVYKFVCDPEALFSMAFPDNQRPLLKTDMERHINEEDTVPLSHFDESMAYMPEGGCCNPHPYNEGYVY
Procedure, shortened: as §1

Sequence: ACGAAC
- binding signal [1]: 1.11 fold enrichment (6-mer frequency, TF over GST control)
- binding signal [2]: 1.15 fold enrichment (6-mer frequency, TF over GST control)
- binding signal [3]: 1.19 fold enrichment (6-mer frequency, TF over GST control)
- binding signal [4]: 1.15 fold enrichment (6-mer frequency, TF over GST control)
- binding signal [5]: 1.24 fold enrichment (6-mer frequency, TF over GST control)
- binding signal [6]: 1.12 fold enrichment (6-mer frequency, TF over GST control)
- binding signal [7]: 1.1 fold enrichment (6-mer frequency, TF over GST control)
- binding signal [8]: 1.22 fold enrichment (6-mer frequency, TF over GST control)
- binding signal [9]: 1.13 fold enrichment (6-mer frequency, TF over GST control)
- binding signal [10]: 1.15 fold enrichment (6-mer frequency, TF over GST control)
- binding signal [11]: 1.22 fold enrichment (6-mer frequency, TF over GST control)
- binding signal [12]: 1.19 fold enrichment (6-mer frequency, TF over GST control)
- binding signal [13]: 1.07 fold enrichment (6-mer frequency, TF over GST control)
- binding signal [14]: 1.22 fold enrichment (6-mer frequency, TF over GST control)
- binding signal [15]: 1.18 fold enrichment (6-mer frequency, TF over GST control)
- binding signal [16]: 1.18 fold enrichment (6-mer frequency, TF over GST control)
- binding signal [17]: 1.22 fold enrichment (6-mer frequency, TF over GST control)
- binding signal [18]: 1.09 fold enrichment (6-mer frequency, TF over GST control)

From publication PMC7862700, “An all-to-all approach to the identification of sequence-specific readers for epigenetic DNA modifications on cytosine”
